# Results: the supplement of paper PMC8728848
# The full list was thinned out, with the strongest signals kept by preference.
# How the values were obtained:
# Assay in all cases: glycan array binding signal (z-score within array); higher = stronger binding
# Settings in all cases: glycan notation: IUPAC condensed, linker removed
# Fuc(a1-2)Gal(b1-3)GalNAc = target: Fuc(a1-2)Gal(b1-3)GalNAc
# Procedure, shortened: (§1)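 The Consortium for Functional Glycomics database supplied 3228 glycan arrays, of which those lacking an available protein sequence were dropped. The binding signal, a within-array Z-score, was averaged across arrays of the same protein sequence and across linkers. Negative scores can be read as non-binding.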
# [1] = target: Fuc(a1-2)Gal(b1-3)GlcNAc(b1-2)Man(a1-3)[Fuc(a1-2)Gal(b1-3)GlcNAc(b1-2)Man(a1-6)]Man(b1-4)GlcNAc(b1-4)GlcNAc
# Procedure, shortened: as §1
# [2] = target: Fuc(a1-2)Gal(b1-4)GlcNAc(b1-2)[Fuc(a1-2)Gal(b1-4)GlcNAc(b1-4)]Man(a1-3)[Fuc(a1-2)Gal(b1-4)GlcNAc(b1-2)Man(a1-6)]Man(b1-4)GlcNAc(b1-4)GlcNAc
# Procedure, shortened: as §1
# [3] = target: Fuc(a1-2)[Gal(a1-3)]Gal(b1-4)Glc
# Procedure, shortened: as §1
# [4] = target: Fuc(a1-2)[Gal(a1-3)]Gal(b1-4)GlcNAc(b1-2)Man(a1-3)[Fuc(a1-2)[Gal(a1-3)]Gal(b1-4)GlcNAc(b1-2)Man(a1-6)]Man(b1-4)GlcNAc(b1-4)GlcNAc
# Procedure, shortened: as §1
# [5] = target: Fuc(a1-2)[Gal(a1-3)]Gal(b1-4)[Fuc(a1-3)]GlcNAc
# Procedure, shortened: as §1
# [6] = target: Fuc(a1-2)[GalNAc(a1-3)]Gal(b1-3)GlcNAc(b1-2)Man(a1-3)[Fuc(a1-2)[GalNAc(a1-3)]Gal(b1-3)GlcNAc(b1-2)Man(a1-6)]Man(b1-4)GlcNAc(b1-4)[Fuc(a1-6)]GlcNAc
# Procedure, shortened: as §1
# [7] = target: Fuc(a1-2)[GalNAc(a1-3)]Gal(b1-4)GlcNAc(b1-2)Man(a1-3)[Fuc(a1-2)[GalNAc(a1-3)]Gal(b1-4)GlcNAc(b1-2)Man(a1-6)]Man(b1-4)GlcNAc(b1-4)GlcNAc
# Procedure, shortened: as §1
# [8] = target: Fuc(a1-2)[GalNAc(a1-3)]Gal(b1-4)GlcNAc(b1-3)Gal(b1-4)GlcNAc
# Procedure, shortened: as §1
# [9] = target: Fuc(a1-2)[GalNAc(a1-3)]Gal(b1-4)GlcNAc(b1-3)Gal(b1-4)GlcNAc(b1-3)Gal(b1-4)GlcNAc
# Procedure, shortened: as §1
# [10] = target: Fuc(a1-3)[Gal(b1-4)]GlcNAc(b1-2)Man(a1-6)[Gal(b1-4)GlcNAc(b1-2)Man(a1-3)]Man(b1-4)GlcNAc(b1-4)GlcNAc
# Procedure, shortened: as §1
# Gal(a1-3)Gal = target: Gal(a1-3)Gal
# Procedure, shortened: as §1
# [11] = target: Gal(a1-3)Gal(b1-4)[Fuc(a1-3)]GlcNAc(b1-2)Man(a1-3)[Gal(a1-3)Gal(b1-4)[Fuc(a1-3)]GlcNAc(b1-2)Man(a1-6)]Man(b1-4)GlcNAc(b1-4)GlcNAc
# Procedure, shortened: as §1
# Gal(b1-2)Gal = target: Gal(b1-2)Gal
# Procedure, shortened: as §1
# [12] = target: Gal(b1-3)GalNAc(a1-3)[Fuc(a1-2)]Gal(b1-4)GlcNAc
# Procedure, shortened: as §1
# Gal(b1-3)GlcNAc = target: Gal(b1-3)GlcNAc
# Procedure, shortened: as §1
# [13] = target: Gal(b1-3)GlcNAc(b1-2)Man(a1-3)[Gal(b1-3)GlcNAc(b1-2)Man(a1-6)]Man(b1-4)GlcNAc(b1-4)[Fuc(a1-6)]GlcNAc
# Procedure, shortened: as §1
# [14] = target: Gal(b1-3)GlcNAc(b1-3)Gal(b1-4)Glc
# Procedure, shortened: as §1
# [15] = target: Gal(b1-3)GlcNAc(b1-3)GalNAc
# Procedure, shortened: as §1
# Gal(b1-4)Gal = target: Gal(b1-4)Gal
# Procedure, shortened: as §1
# [16] = target: Gal(b1-4)GlcNAc(b1-2)Man(a1-3)[Man(a1-6)]Man(b1-4)GlcNAc(b1-4)GlcNAc
# Procedure, shortened: as §1
# [17] = target: Gal(b1-4)GlcNAc(b1-2)[Gal(b1-4)GlcNAc(b1-6)]Man(a1-6)[GlcNAc(b1-4)][Gal(b1-4)GlcNAc(b1-2)Man(a1-3)]Man(b1-4)GlcNAc(b1-4)GlcNAc
# Procedure, shortened: as §1
# [18] = target: Gal(b1-4)GlcNAc(b1-3)Gal(b1-3)GlcNAc
# Procedure, shortened: as §1
# [19] = target: Gal(b1-4)GlcNAc(b1-3)Gal(b1-4)Glc
# Procedure, shortened: as §1
# Gal3S6S(b1-4)GlcNAc6S = target: Gal3S6S(b1-4)GlcNAc6S
# Procedure, shortened: as §1
# Gal6S(b1-4)Glc6S = target: Gal6S(b1-4)Glc6S
# Procedure, shortened: as §1
# Gal6S(b1-4)GlcNAc = target: Gal6S(b1-4)GlcNAc
# Procedure, shortened: as §1
# GalNAc6S(b1-4)GlcNAc = target: GalNAc6S(b1-4)GlcNAc
# Procedure, shortened: as §1
# [20] = target: Glc(a1-6)Glc(a1-6)Glc(a1-6)Glc
# Procedure, shortened: as §1
# Glc(b1-4)Glc = target: Glc(b1-4)Glc
# Procedure, shortened: as §1
# Glc(b1-6)Glc = target: Glc(b1-6)Glc
# Procedure, shortened: as §1
# GlcA(b1-3)Gal = target: GlcA(b1-3)Gal
# Procedure, shortened: as §1
# [21] = target: GlcNAc(b1-3)[GlcNAc(b1-4)][GlcNAc(b1-6)]GlcNAc
# Procedure, shortened: as §1
# [22] = target: GlcNAc6S(b1-3)Gal(b1-4)GlcNAc
# Procedure, shortened: as §1
# [23] = target: Man(a1-3)[Man(a1-6)]Man(a1-6)[Man(a1-2)Man(a1-3)]Man(b1-4)GlcNAc(b1-4)GlcNAc
# Procedure, shortened: as §1
# [24] = target: Man(a1-3)[Man(a1-6)]Man(a1-6)[Man(a1-3)]Man
# Procedure, shortened: as §1
# [25] = target: Man(a1-3)[Man(a1-6)]Man(a1-6)[Man(a1-3)]Man(b1-4)GlcNAc(b1-4)GlcNAc
# Procedure, shortened: as §1
# [26] = target: Neu5Ac(a2-3)Gal(b1-3)GlcNAc6S
# Procedure, shortened: as §1
# [27] = target: Neu5Ac(a2-3)Gal(b1-4)GlcNAc(b1-2)Man(a1-3)[GlcNAc(b1-2)Man(b1-4)GlcNAc(b1-2)Man(a1-6)]Man(b1-4)GlcNAc(b1-4)GlcNAc
# Procedure, shortened: as §1
# [28] = target: Neu5Ac(a2-3)Gal(b1-4)GlcNAc(b1-2)Man(a1-3)[Neu5Ac(a2-6)Gal(b1-4)GlcNAc(b1-2)Man(a1-6)]Man(b1-4)GlcNAc(b1-4)GlcNAc
# Procedure, shortened: as §1
# [29] = target: Neu5Ac(a2-3)Gal(b1-4)GlcNAc(b1-3)Gal(b1-4)GlcNAc
# Procedure, shortened: as §1
# [30] = target: Neu5Ac(a2-3)Gal(b1-4)[Fuc(a1-3)]GlcNAc(b1-3)Gal
# Procedure, shortened: as §1
# [31] = target: Neu5Ac(a2-3)Gal(b1-4)[Fuc(a1-3)]GlcNAc6S
# Procedure, shortened: as §1
# Neu5Ac(a2-3)GalNAc = target: Neu5Ac(a2-3)GalNAc
# Procedure, shortened: as §1
# [32] = target: Neu5Ac(a2-6)Gal(b1-4)GlcNAc(b1-2)Man(a1-3)[Gal(b1-4)GlcNAc(b1-2)Man(a1-6)]Man(b1-4)GlcNAc(b1-4)GlcNAc
# Procedure, shortened: as §1
# [33] = target: Neu5Ac(a2-8)Neu5Ac(a2-8)Neu5Ac(a2-3)[GalNAc(b1-4)]Gal(b1-4)Glc
# Procedure, shortened: as §1
# [34] = target: Neu5Gc(a2-3)Gal(b1-3)[Fuc(a1-4)]GlcNAc
# Procedure, shortened: as §1
# [35] = target: Neu5Gc(b2-6)Gal(b1-4)GlcNAc
# Procedure, shortened: as §1
binder,measurement,setting,value
"Gal 8 (Homo sapiens), O00214_1 (protein) MMLSLNNLQNIIYNPVIPFVGTIPDQLDPGTLIVIRGHVPSDADRFQVDLQNGSSMKPRADVAFHFNPRFKRAGCIVCNTLINEKWGREEITYDTPFKREKSFEIVIMVLKDKFQVAVNGKHTLLYGHRIGPEKIDTLGIYGKVNIHSIGFSFSSDLQSTQASSLELTEISRENVPKSGTPQLRLPFAARLNTPMGPGRTVVVKGEVNANAKSFNVDLLAGKSKDIALHLNPRLNIKAFVRNSFLQESWGEEERNITSFPFSPGMYFEMIIYCDVREFKVAVNGVHSLEYKHRFKELSSIDTLEINGDIHLLEVRSW",glycan array binding signal (z-score),Fuc(a1-2)Gal(b1-3)GalNAc,-0.23
same,glycan array binding signal (z-score),[1],0.466
same,glycan array binding signal (z-score),[2],-1.24
same,glycan array binding signal (z-score),[3],3.1
same,glycan array binding signal (z-score),[4],2.33
same,glycan array binding signal (z-score),[5],-0.143
same,glycan array binding signal (z-score),[6],1.73
same,glycan array binding signal (z-score),[7],2.14
same,glycan array binding signal (z-score),[8],2.58
same,glycan array binding signal (z-score),[9],2.31
same,glycan array binding signal (z-score),[10],-0.273
same,glycan array binding signal (z-score),Gal(a1-3)Gal,-0.252
same,glycan array binding signal (z-score),[11],-0.137
same,glycan array binding signal (z-score),Gal(b1-2)Gal,-0.201
same,glycan array binding signal (z-score),[12],2.17
same,glycan array binding signal (z-score),Gal(b1-3)GlcNAc,-0.167
same,glycan array binding signal (z-score),[13],-0.63
same,glycan array binding signal (z-score),[14],0.084
same,glycan array binding signal (z-score),[15],-0.235
same,glycan array binding signal (z-score),Gal(b1-4)Gal,-0.099
same,glycan array binding signal (z-score),[16],0.003
same,glycan array binding signal (z-score),[17],-0.251
same,glycan array binding signal (z-score),[18],1.38
same,glycan array binding signal (z-score),[19],2.32
same,glycan array binding signal (z-score),Gal3S6S(b1-4)GlcNAc6S,-0.201
same,glycan array binding signal (z-score),Gal6S(b1-4)Glc6S,-0.094
same,glycan array binding signal (z-score),Gal6S(b1-4)GlcNAc,-0.172
same,glycan array binding signal (z-score),GalNAc6S(b1-4)GlcNAc,-0.215
same,glycan array binding signal (z-score),[20],-0.23
same,glycan array binding signal (z-score),Glc(b1-4)Glc,0.078
same,glycan array binding signal (z-score),Glc(b1-6)Glc,-0.234
same,glycan array binding signal (z-score),GlcA(b1-3)Gal,-0.219
same,glycan array binding signal (z-score),[21],-0.227
same,glycan array binding signal (z-score),[22],-0.585
same,glycan array binding signal (z-score),[23],2.31
same,glycan array binding signal (z-score),[24],-0.195
same,glycan array binding signal (z-score),[25],-0.16
same,glycan array binding signal (z-score),[26],2.19
same,glycan array binding signal (z-score),[27],-0.189
same,glycan array binding signal (z-score),[28],-0.225
same,glycan array binding signal (z-score),[29],-0.244
same,glycan array binding signal (z-score),[30],-0.243
same,glycan array binding signal (z-score),[31],-0.235
same,glycan array binding signal (z-score),Neu5Ac(a2-3)GalNAc,-0.201
same,glycan array binding signal (z-score),[32],-0.254
same,glycan array binding signal (z-score),[33],0.35
same,glycan array binding signal (z-score),[34],-0.233
same,glycan array binding signal (z-score),[35],-0.219
